Where “and” joins values, the source holds several entries; their conditions need not be identical. Identical values can stand only once. Results filed as inconclusive are left out. A structure can be active in one record and inactive in another. Calls of active or inactive are those of the source. Unless noted, calls come from the whole dose curve.

Drawing on PubChem BioAssay (Tox21), this text covers Potency for seven molecules.

The nature of experiment [1]: Nuclear factor erythroid 2-related factor 2/antioxidant responsive element (Nrf2/ARE) small molecule agonists: qHTS cell viability counter screen in human keratinocytes (AID 1919968; active = well fitted curve in the direction sought with a large enough effect in the repeat runs; an effect the other way counts as inactive or inconclusive; note: nearly all actives have a fitted effect of over 55% in size; note: potency is the fitted concentration of half-maximal effect). The method, boiled down: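 Parallel cytotoxicity read: KeratinoSens HaCaT cells, compound treatment 23 h, viability by CellTiter-Fluor fluorescence 1 h post-reagent.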
Background: Quantitative high-throughput screening tests each substance at several concentrations.

Experiment [2] in a line: Nuclear factor erythroid 2-related factor 2/antioxidant responsive element (Nrf2/ARE) small molecule agonists: luciferase reporter gene qHTS assay in human keratinocytes (AID 1919969). Note: nearly all actives have a fitted effect of over 35% in size. Note: potency is the fitted concentration of half-maximal effect. On the technique in general: In a reporter assay the amount or activity of a reporter protein is the signal.
The target of experiment [3] is Gonadotropin-releasing hormone receptor (Homo sapiens) (UniProt P30968). Kind of experiment: Human gonadotropin-releasing hormone receptor (GnRHR) small molecule agonists, calcium flux assay in GnRHR-HEK293 cells (AID 1920063). Note: nearly all actives have a fitted effect of over 35% in size. Note: potency is the fitted concentration of half-maximal effect. The method, boiled down: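 Calcium flux, agonist mode, human GnRHR stably integrated in HEK293; dye 1 h at 37 C before compound; Ex/Em=480/540 kinetic read, 3 min; 15 concentrations, triplicate.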
On the technique in general: A change in cytosolic calcium serves as a functional read-out for many receptors and channels.

The target of experiment [4] is KiSS-1 receptor (Homo sapiens) (UniProt Q969F8). Kind of experiment: Human kisspeptin (KISS1R) small molecule agonists, calcium flux assay in KISS1R-HEK293 cells (AID 1920064; active = well fitted curve in the direction sought with a large enough effect in the repeat runs; an effect the other way counts as inactive or inconclusive; note: potency is the fitted concentration of half-maximal effect). The method, boiled down:
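Triplicate 15-concentration series were applied to dye-loaded human KISS1R HEK293 cells, and agonist-evoked calcium fluorescence was captured for 3 min.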

Experiment [5] can be described thus: G protein-coupled receptor (GPCR) small molecule agonists, calcium flux assay: HEK293 wild type cell line counter screen (AID 1920065). Note: potency is the fitted concentration of half-maximal effect. The method, boiled down:
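Non-specific calcium responders were flagged by adding DMSO-dissolved compounds to dye-loaded cells and reading 480/540 nm fluorescence each second for 3 min; ATP served as positive control.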

Experiment [6] is described as follows: p53 small molecule agonists, cell-based qHTS assay with human liver microsomes (AID 1963577). The essentials: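 Fluorescence of the beta-lactamase reporter in p53RE-bla cells, detected with LiveBLAzer substrate (2 h, room temperature, dark), served as the read-out after 16 h compound exposure at 37 C with human liver microsomes and NADPH, each 0.5 mg/mL final.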

Experiment [7] can be described thus: p53 small molecule agonists, cell-based qHTS assay with rat liver microsomes (AID 1963578). The method, boiled down:
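Cells carrying a p53 response element–beta-lactamase reporter were plated and rested 5 h, then dosed with compound in DMSO plus rat liver microsomes and NADPH, each at 0.5 mg/mL final. After 16 h at 37 C, LiveBLAzer substrate was added for 2 h.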

A short description of experiment [8]: p53 small molecule agonists, cell-based qHTS assay with human liver microsomes: qHTS cell viability counter screen (AID 1963579). Note: nearly all actives have a fitted effect of over 45% in size. Note: potency is the fitted concentration of half-maximal effect. The method, boiled down:
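Cytotoxicity counter screen: p53RE-bla, 4,000 cells/well; 5 h settle, 37 C/5% CO2; cpd + HLM 0.5 mg/mL + NADPH 0.5 mg/mL (final); 16 h, 37 C; CellTiter-Glo, 30 min RT, luminescence.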

Experiment [9] is described as follows: p53 small molecule agonists, cell-based qHTS assay with rat liver microsomes: qHTS cell viability counter screen (AID 1963580). Note: nearly all actives have a fitted effect of over 45% in size. Note: potency is the fitted concentration of half-maximal effect. The essentials:
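Rat liver microsome (0.5 mg/mL final) and NADPH (0.5 mg/mL final) co-incubation with compounds for 16 h at 37 C on HCT-116 p53RE-bla cells; cytotoxicity taken from intracellular ATP luminescence.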

Experiment [10] can be described thus: p53 small molecule agonists, cell-based qHTS assay: qHTS cell viability counter screen (AID 1963581). Note: nearly all actives have a fitted effect of over 45% in size. Note: potency is the fitted concentration of half-maximal effect. The method, boiled down:
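Multiplexed with the reporter read, a CellTiter-Glo step (30 min, room temperature) gauges ATP-based viability of HCT-116 p53RE-bla cells after 16 h compound incubation at 37 C.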

For experiment [11], the target named is 5-hydroxytryptamine receptor 2A (Homo sapiens) (UniProt P28223). Put plainly: 5-hydroxytryptamine receptor 2A (HTR2A) small molecule antagonists, cell-based qHTS assay (AID 1963586). Note: nearly all actives have a fitted effect of over 45% in size. Note: potency is the fitted concentration of half-maximal effect. The method, boiled down: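 CHO cells stably expressing human HTR2A were plated for 18 h at 37 C, then loaded with calcium dye for 1 h. Compounds were preincubated 5 min at room temperature before DOI (4 nM solution) was added. Kinetic fluorescence was read for 3 min.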

Experiment [12] has the same target. Put plainly: 5-hydroxytryptamine receptor 2A (HTR2A) small molecule agonists, cell-based qHTS assay (AID 1963587). Note: nearly all actives have a fitted effect of over 30% in size. Note: potency is the fitted concentration of half-maximal effect. The essentials: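 Kinetic calcium-flux fluorescence (2 min, 1 sec intervals) after compound addition in agonist mode. HTR2A-CHO cells were cultured 18 h, then dye-loaded 1 h at 37 C.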
The target of experiment [13] is Muscarinic acetylcholine receptor M1 (Homo sapiens) (UniProt P11229). Kind of experiment: Cholinergic receptor muscarinic 1 (CHRM1) small molecule antagonists, cell-based qHTS assay (AID 1963588). Note: nearly all actives have a fitted effect of over 40% in size. Note: potency is the fitted concentration of half-maximal effect. The essentials:
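Compounds were tested at 15 concentrations in three independent runs. Dye-loaded CHRM1-CHO cells were exposed 5 min at room temperature before stimulation by acetylcholine added at 50nM. Intracellular calcium was read kinetically on FDSS for 3 min.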

Experiment [14] shares this target. Put plainly: Cholinergic receptor muscarinic 1 (CHRM1) small molecule agonists, cell-based qHTS assay (AID 1963589). Note: nearly all actives have a fitted effect of over 35% in size. Note: potency is the fitted concentration of half-maximal effect. The method, boiled down: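 qHTS, 15-point titration, 3 independent runs: compounds pin-transferred onto dye-loaded CHRM1-CHO cells (human M1), calcium fluorescence followed every second to detect agonism.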
Experiment [15] concerns the target D(2) dopamine receptor (Homo sapiens) (UniProt P14416). Kind of experiment: Dopamine D2 receptor (DRD2) small molecule antagonists, cell-based qHTS assay (AID 1963595; active = well fitted inhibition curve with a large enough effect in the signal ratio in the repeat runs, with a control signal flat; the % refers to the signal ratio; note: potency is the fitted concentration of half-maximal effect). The essentials:
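Antagonist mode in DRD2-HEK293 cells: after compound addition with 0.1 mM Ro20-1724, cells received quinpirole (12 nM) and NKH477 (200 nM) for 30 min at room temperature; HTRF cAMP read after 1 h detection.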

Experiment [16] in a line: p53 small molecule agonists, cell-based qHTS assay (AID 1963582; active = well fitted activation curve with a large enough effect in the signal ratio in the repeat runs, not every such curve was filed as active; the % refers to the signal ratio). The method, boiled down: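 Beta-lactamase reporter cells (p53RE-bla) treated with compounds for 16 h at 37 C; FRET substrate, 2 h, room temperature; fluorescence intensity.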
Experiment [17] is described as follows: cAMP Responsive Elements (CRE) small molecule agonists, cell-based qHTS assay (AID 1963590). The method, boiled down: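 Quantitative HTS for CRE agonists: HEK 293T CRE-bla cells, overnight plating, 3 h compound incubation at 37 C/5% CO2, then 2 h room-temperature LiveBLAzer B/G FRET substrate loading.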
Experiment [18] can be described thus: cAMP Responsive Elements (CRE) small molecule antagonists, cell-based qHTS assay (AID 1963591; active = well fitted inhibition curve with a large enough effect in the signal ratio in the repeat runs, not every such curve was filed as active; the % refers to the signal ratio). The method, boiled down:
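Fluorescence intensity from cleaved LiveBLAzer B/G substrate (2 h, room temperature) quantified CRE-bla activity in HEK 293T cells exposed 3 h to compound with 0.25 uM final NKH477.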

For experiment [19], the target named is Beta-2 adrenergic receptor (Homo sapiens) (UniProt P07550). Put plainly: Adrenergic beta2 receptor (ADRB2) small molecule antagonists, cell-based qHTS assay (AID 1963592). Note: series mostly up to about 92 µM; nearly all actives have a fitted effect of over 50% in size. The method, boiled down:
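Assay format: CHO-ADRB2 cells, 18-20hr seeding at 37C/5% CO2, then compound plus 1nM isoproterenol agonist mix for 0.5hr RT. Homogeneous time-resolved fluorescence cAMP detection after 1hr, expressed as 665/615 nm ratio.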

For experiment [20], the target named is D(2) dopamine receptor (Homo sapiens) (UniProt P14416). Put plainly: Dopamine D2 receptor (DRD2) small molecule agonists, cell-based qHTS assay (AID 1963594). Note: nearly all actives have a fitted effect of over 35% in size. The method, boiled down: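 cAMP accumulation in DRD2-HEK293 cells measured by HTRF after 1 h detection; compounds added 10 min before NKH477 (200nM […]) forskolin-analogue stimulation, 30 min at room temperature, with Ro20-1724 present at 0.1 mM final.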
Sequence of D(2) dopamine receptor (Homo sapiens) (P14416 whole entry, looked up): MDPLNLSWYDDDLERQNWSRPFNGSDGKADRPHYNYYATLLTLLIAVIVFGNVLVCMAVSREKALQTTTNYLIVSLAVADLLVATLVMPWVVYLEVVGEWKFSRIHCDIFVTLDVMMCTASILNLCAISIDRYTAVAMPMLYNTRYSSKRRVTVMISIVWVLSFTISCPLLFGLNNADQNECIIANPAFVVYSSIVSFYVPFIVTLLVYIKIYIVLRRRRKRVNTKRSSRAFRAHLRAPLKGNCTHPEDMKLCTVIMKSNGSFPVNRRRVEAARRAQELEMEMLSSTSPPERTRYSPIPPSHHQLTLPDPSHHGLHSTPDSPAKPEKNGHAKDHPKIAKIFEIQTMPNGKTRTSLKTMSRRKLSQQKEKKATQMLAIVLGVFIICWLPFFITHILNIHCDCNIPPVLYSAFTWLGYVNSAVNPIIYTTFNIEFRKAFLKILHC

Sequence of 5-hydroxytryptamine receptor 2A (Homo sapiens) (P28223 whole entry, looked up): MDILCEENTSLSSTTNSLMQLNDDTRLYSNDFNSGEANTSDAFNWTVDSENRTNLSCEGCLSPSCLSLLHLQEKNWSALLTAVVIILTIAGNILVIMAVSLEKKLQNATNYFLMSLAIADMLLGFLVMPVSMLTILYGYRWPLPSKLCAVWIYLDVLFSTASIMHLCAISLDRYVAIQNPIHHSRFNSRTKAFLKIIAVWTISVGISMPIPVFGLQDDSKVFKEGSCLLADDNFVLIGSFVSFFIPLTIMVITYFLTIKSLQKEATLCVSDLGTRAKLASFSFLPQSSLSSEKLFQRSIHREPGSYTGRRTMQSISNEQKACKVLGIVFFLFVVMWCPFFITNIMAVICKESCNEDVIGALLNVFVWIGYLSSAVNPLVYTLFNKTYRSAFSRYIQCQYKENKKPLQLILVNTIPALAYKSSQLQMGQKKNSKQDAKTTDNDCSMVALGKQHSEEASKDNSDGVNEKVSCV
Sequence of Muscarinic acetylcholine receptor M1 (Homo sapiens) (P11229 whole entry, looked up): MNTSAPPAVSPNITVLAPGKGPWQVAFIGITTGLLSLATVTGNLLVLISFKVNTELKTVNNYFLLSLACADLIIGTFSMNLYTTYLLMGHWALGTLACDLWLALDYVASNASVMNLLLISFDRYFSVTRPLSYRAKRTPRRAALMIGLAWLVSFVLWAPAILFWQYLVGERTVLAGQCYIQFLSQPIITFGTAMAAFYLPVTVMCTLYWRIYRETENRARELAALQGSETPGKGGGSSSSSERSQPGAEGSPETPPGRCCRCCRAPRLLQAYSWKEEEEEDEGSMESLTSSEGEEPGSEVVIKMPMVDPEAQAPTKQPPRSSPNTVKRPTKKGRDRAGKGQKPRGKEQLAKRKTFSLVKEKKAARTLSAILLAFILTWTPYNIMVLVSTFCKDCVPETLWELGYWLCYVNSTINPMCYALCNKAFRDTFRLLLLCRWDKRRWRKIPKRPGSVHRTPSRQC
Sequence of Gonadotropin-releasing hormone receptor (Homo sapiens) (P30968 whole entry, looked up): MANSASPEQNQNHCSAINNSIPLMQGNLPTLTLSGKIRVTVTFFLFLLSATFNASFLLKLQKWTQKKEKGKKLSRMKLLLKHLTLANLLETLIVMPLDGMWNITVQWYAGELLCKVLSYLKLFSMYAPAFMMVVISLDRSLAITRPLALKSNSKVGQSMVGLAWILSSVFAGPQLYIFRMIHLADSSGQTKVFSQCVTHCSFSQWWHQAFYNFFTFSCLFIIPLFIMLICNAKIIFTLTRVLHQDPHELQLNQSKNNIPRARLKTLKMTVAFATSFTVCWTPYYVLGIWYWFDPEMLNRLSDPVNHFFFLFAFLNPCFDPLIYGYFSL
Sequence of Beta-2 adrenergic receptor (Homo sapiens) (P07550 whole entry, looked up): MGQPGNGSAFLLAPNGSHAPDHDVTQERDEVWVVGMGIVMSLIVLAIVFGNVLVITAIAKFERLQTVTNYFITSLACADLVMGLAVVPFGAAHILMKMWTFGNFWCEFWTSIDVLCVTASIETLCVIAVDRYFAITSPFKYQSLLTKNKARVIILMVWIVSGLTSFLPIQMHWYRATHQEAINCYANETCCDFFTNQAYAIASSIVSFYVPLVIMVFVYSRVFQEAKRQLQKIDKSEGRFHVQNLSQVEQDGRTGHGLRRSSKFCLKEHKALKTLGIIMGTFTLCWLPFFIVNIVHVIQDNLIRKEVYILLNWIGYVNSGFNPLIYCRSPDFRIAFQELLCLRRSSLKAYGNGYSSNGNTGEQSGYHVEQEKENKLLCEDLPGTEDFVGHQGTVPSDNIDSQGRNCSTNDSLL
Sequence of KiSS-1 receptor (Homo sapiens) (Q969F8 whole entry, looked up): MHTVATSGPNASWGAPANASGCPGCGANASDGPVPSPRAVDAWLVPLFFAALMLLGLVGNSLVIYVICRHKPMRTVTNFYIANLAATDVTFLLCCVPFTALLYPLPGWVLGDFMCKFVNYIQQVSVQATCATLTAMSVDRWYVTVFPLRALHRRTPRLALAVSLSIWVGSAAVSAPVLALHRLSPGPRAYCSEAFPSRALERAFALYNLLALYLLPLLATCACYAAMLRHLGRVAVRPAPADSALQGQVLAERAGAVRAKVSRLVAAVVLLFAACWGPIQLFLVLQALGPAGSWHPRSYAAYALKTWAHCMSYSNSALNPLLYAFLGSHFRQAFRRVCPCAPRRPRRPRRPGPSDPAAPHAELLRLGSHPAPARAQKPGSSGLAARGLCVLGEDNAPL

Turning to `CCC[CH2][Sn]([Cl])([CH2]CCC)[CH2]CCC`, the Potency in [1] was 244 nM (active) and 486 nM (active); in experiment [2], 244 nM (active) and 486 nM (active); in experiment [3], 7.78 µM (active) and 38.9 µM (active); in experiment [4], 43.6 µM (active); in experiment [5], 34.7 µM (active); in experiment [8], 6.48 µM (active) and 5.76 µM (active). Also, the Potency in [9] is 4.09 µM (active) and 4.08 µM (active); in experiment [10], 1.29 µM (active) and inactive; in experiment [11], 18.8 µM (active); in experiment [12] it was 11 µM (active) and 34.7 µM (active); in experiment [13] it was 16.8 µM (active); in experiment [14], 21.9 µM (active) and 38.9 µM (active). Further, in [15], the Potency was 15.4 µM (active) and 19.3 µM (active). In addition, the Potency result in experiment [6] and in [7] was “inactive” throughout.
As to `COC(=O)c1ccccc1CS(=O)(=O)NC(=O)Nc1nc(OC)cc(OC)n1`, the Potency entry in [1], in experiment [2], in experiment [3], in experiment [4], in experiment [5] and in [6] was “inactive” in each case. The Potency entry in experiment [7], in [8], in [9], in experiment [16], in [11] and in [12] was “inactive” in each case. In addition, the Potency result in experiment [13], in experiment [14], in experiment [17], in experiment [18], in experiment [19] and in experiment [20] was “inactive” each time. Besides, in [15], the Potency result is “inactive”.
On to `O=[N+]([O-])c1ccccc1`, for which the Potency result in [1], in [2], in [3], in experiment [4], in experiment [5] and in [6] was “inactive” each time. Besides, the Potency result in [7], in experiment [8], in experiment [9], in [16], in experiment [11] and in [12] was “inactive” in each case. Besides, the Potency entry in experiment [13], in experiment [14], in experiment [17], in experiment [18], in experiment [19] and in experiment [20] was “inactive” throughout. Moreover, the Potency result in experiment [15] was “inactive”.
Regarding `COCC(=O)N(c1c(C)cccc1C)N1CCOC1=O`, the Potency entry in experiment [1], in experiment [2], in [3], in experiment [4], in experiment [5] and in experiment [6] was “inactive” each time. Also, the Potency entry in experiment [7], in [8], in experiment [9], in [10], in experiment [11] and in experiment [12] was “inactive” each time. For the same molecule, the Potency result in experiment [13], in experiment [14], in experiment [17], in experiment [18], in experiment [19] and in [20] was “inactive” throughout. For the same molecule, the Potency result in experiment [15] was “inactive”.
With `ClC(Cl)(Cl)C(Cl)(Cl)Cl`, the Potency entry in experiment [1], in [2], in [3], in [4], in experiment [5] and in experiment [6] was “inactive” in each case. Further, the Potency result in experiment [7], in [8], in experiment [9], in experiment [10], in [11] and in experiment [13] was “inactive” in each case. In addition, the Potency entry in experiment [14], in [17], in experiment [18], in experiment [19], in experiment [20] and in [15] was “inactive” throughout.
`N#Cc1nn(-c2c(Cl)cc(C(F)(F)F)cc2Cl)c(N)c1S(=O)C(F)(F)F` (stereo not given): in experiment [1], the Potency is 61.5 µM (active). The Potency result in experiment [2], in [3], in experiment [4], in [5], in experiment [6] and in experiment [7] was “inactive” throughout. For the same molecule, the Potency result in experiment [8], in experiment [9], in experiment [10], in experiment [11], in [12] and in experiment [13] was “inactive” throughout. The Potency result in experiment [19], in experiment [20] and in experiment [15] was “inactive” in each case.
For `NNC(=S)NN`, the Potency in experiment [1] was 6.28 µM (active) and 30.6 µM (active); in [2] it was 2.5 µM (active). Besides, the Potency result in [3], in experiment [4], in [5], in experiment [6], in experiment [7] and in [8] was “inactive” each time. In addition, the Potency entry in experiment [9], in experiment [10], in experiment [11], in experiment [12], in experiment [13] and in experiment [14] was “inactive” in each case. Further, the Potency entry in experiment [17], in experiment [18], in [19], in experiment [20] and in experiment [15] was “inactive” in each case.
